Test results from paper PMC9911399, “Two distinct binding modes provide the RNA-binding protein RbFox with extraordinary sequence specificity”.
Residue numbers refer to the chain shown, from its start. The full ranking holds about 16,000 sequences; the median of “ka relative to ugcaugu” is about 0.096, and the highest 2% start at about 0.35. This excerpt belongs to a sample that is enriched for the highest values.

B1: UGGUGUC (DNA:RNA)
RNA: GGGAGACCGGAAUUCAGAUUGUCCUGGUGUCUUAAAUCCCGUCGUAGCCACCA
DNA 1: CAATCTGAATTCCGGTCTCCC
DNA 2: TGGTGGCTACGACGGGATT
B2: AAUUGGG (DNA:RNA)
RNA: B1 RNA with U25A, G26A, G27U, U30G, C31G
DNA 1: CAATCTGAATTCCGGTCTCCC
DNA 2: TGGTGGCTACGACGGGATT
B3: UGUUGGC (DNA:RNA)
RNA: B1 RNA with G27U, U30G
DNA 1: CAATCTGAATTCCGGTCTCCC
DNA 2: TGGTGGCTACGACGGGATT
B4: GUUAACC (DNA:RNA)
RNA: B1 RNA with U25G, G26U, G27U, U28A, G29A, U30C
DNA 1: CAATCTGAATTCCGGTCTCCC
DNA 2: TGGTGGCTACGACGGGATT
B5: UUCCCAG (DNA:RNA)
RNA: B1 RNA with G26U, G27C, U28C, G29C, U30A, C31G
DNA 1: CAATCTGAATTCCGGTCTCCC
DNA 2: TGGTGGCTACGACGGGATT
B6: GUUACAG (DNA:RNA)
RNA: GGGAGACCGGAAUUCAGAUUGUCCGUUACAGUUAAAUCCCGUCGUAGCCACCA
DNA 1: CAATCTGAATTCCGGTCTCCC
DNA 2: TGGTGGCTACGACGGGATT
B7: AGGUUCG (DNA:RNA)
RNA: B1 RNA with U25A, G29U, U30C, C31G
DNA 1: CAATCTGAATTCCGGTCTCCC
DNA 2: TGGTGGCTACGACGGGATT
B8: GUCCAGG (DNA:RNA)
RNA: B6 RNA with U27C, A28C, C29A, A30G
DNA 1: CAATCTGAATTCCGGTCTCCC
DNA 2: TGGTGGCTACGACGGGATT
B9: ACCAGGU (DNA:RNA)
RNA: B6 RNA with G25A, U26C, U27C, C29G, A30G, G31U
DNA 1: CAATCTGAATTCCGGTCTCCC
DNA 2: TGGTGGCTACGACGGGATT
B10: AGGUUUG (DNA:RNA)
RNA: B1 RNA with U25A, G29U, C31G
DNA 1: CAATCTGAATTCCGGTCTCCC
DNA 2: TGGTGGCTACGACGGGATT
B11: AGGUUGU (DNA:RNA)
RNA: B1 RNA with U25A, G29U, U30G, C31U
DNA 1: CAATCTGAATTCCGGTCTCCC
DNA 2: TGGTGGCTACGACGGGATT
B12: GUUCAGG (DNA:RNA)
RNA: B6 RNA with A28C, C29A, A30G
DNA 1: CAATCTGAATTCCGGTCTCCC
DNA 2: TGGTGGCTACGACGGGATT
B13: AGCGAUU (DNA:RNA)
RNA: B1 RNA with U25A, G27C, U28G, G29A, C31U
DNA 1: CAATCTGAATTCCGGTCTCCC
DNA 2: TGGTGGCTACGACGGGATT
B14: CUCACAU (DNA:RNA)
RNA: B6 RNA with G25C, U27C, G31U
DNA 1: CAATCTGAATTCCGGTCTCCC
DNA 2: TGGTGGCTACGACGGGATT
B15: AUGCAGC (DNA:RNA)
RNA: B1 RNA with U25A, G26U, U28C, G29A, U30G
DNA 1: CAATCTGAATTCCGGTCTCCC
DNA 2: TGGTGGCTACGACGGGATT
B16: AGUCCCU (DNA:RNA)
RNA: B6 RNA with G25A, U26G, A28C, A30C, G31U
DNA 1: CAATCTGAATTCCGGTCTCCC
DNA 2: TGGTGGCTACGACGGGATT
B17: GAAGUCC (DNA:RNA)
RNA: B6 RNA with U26A, U27A, A28G, C29U, A30C, G31C
DNA 1: CAATCTGAATTCCGGTCTCCC
DNA 2: TGGTGGCTACGACGGGATT
B18: UGCCAGA (DNA:RNA)
RNA: B1 RNA with G27C, U28C, G29A, U30G, C31A
DNA 1: CAATCTGAATTCCGGTCTCCC
DNA 2: TGGTGGCTACGACGGGATT
B19: GUGGUGG (DNA:RNA)
RNA: B6 RNA with U27G, A28G, C29U, A30G
DNA 1: CAATCTGAATTCCGGTCTCCC
DNA 2: TGGTGGCTACGACGGGATT
B20: UCCUUGG (DNA:RNA)
RNA: B1 RNA with G26C, G27C, G29U, U30G, C31G
DNA 1: CAATCTGAATTCCGGTCTCCC
DNA 2: TGGTGGCTACGACGGGATT
B21: UUGUUGG (DNA:RNA)
RNA: B1 RNA with G26U, G29U, U30G, C31G
DNA 1: CAATCTGAATTCCGGTCTCCC
DNA 2: TGGTGGCTACGACGGGATT
B22: GUCGUGG (DNA:RNA)
RNA: B6 RNA with U27C, A28G, C29U, A30G
DNA 1: CAATCTGAATTCCGGTCTCCC
DNA 2: TGGTGGCTACGACGGGATT
B23: GUGGUUG (DNA:RNA)
RNA: B6 RNA with U27G, A28G, C29U, A30U
DNA 1: CAATCTGAATTCCGGTCTCCC
DNA 2: TGGTGGCTACGACGGGATT
B24: UUGGUUG (DNA:RNA)
RNA: B1 RNA with G26U, U28G, G29U, C31G
DNA 1: CAATCTGAATTCCGGTCTCCC
DNA 2: TGGTGGCTACGACGGGATT

Target: T1, RBFOX1 RRM RbFoxmut (Fox-RRM*) (Homo sapiens, UniProt Q9NWB1 109-208, R118D;E147R;N151S;E152T)
T1 sequence: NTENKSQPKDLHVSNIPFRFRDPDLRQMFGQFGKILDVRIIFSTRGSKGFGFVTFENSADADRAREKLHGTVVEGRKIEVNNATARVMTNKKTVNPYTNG
Experiment: EMSA; HiTS-Eq, 1 nM pool, 10 min; buffer printed only for the single-RNA assays: 10 mM Tris pH 7.5, 150 mM NaCl, 3.4 mM EDTA, 0.001% NP-40, 30 C
Settings: tags: His6 N-terminal (pET28a); label: 5' 32P
Procedure, shortened: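 These values rest on relative association constants, computed from read-count changes of each RNA species versus the control reaction and normalised to the cognate motif. Reads came from free RNA recovered by 8% native PAGE after purified RbFox RRM (wild type or mutant) at increasing concentrations was equilibrated for 10 min in 50 µL with 1 nM of a 5′-radiolabelled pool with 7 randomized nucleotides and DNA-annealed flanks.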

Binder | binding signal
B1 | 0.281 KA relative to UGCAUGU
B2 | 0.0731 KA relative to UGCAUGU
B3 | 0.0854 KA relative to UGCAUGU
B4 | 0.0736 KA relative to UGCAUGU
B5 | 0.103 KA relative to UGCAUGU
B6 | 0.114 KA relative to UGCAUGU
B7 | 0.357 KA relative to UGCAUGU
B8 | 0.0991 KA relative to UGCAUGU
B9 | 0.11 KA relative to UGCAUGU
B10 | 0.525 KA relative to UGCAUGU
B11 | 0.332 KA relative to UGCAUGU
B12 | 0.0776 KA relative to UGCAUGU
B13 | 0.072 KA relative to UGCAUGU
B14 | 0.0911 KA relative to UGCAUGU
B15 | 0.106 KA relative to UGCAUGU
B16 | 0.0659 KA relative to UGCAUGU
B17 | 0.0491 KA relative to UGCAUGU
B18 | 0.116 KA relative to UGCAUGU
B19 | 0.15 KA relative to UGCAUGU
B20 | 0.0776 KA relative to UGCAUGU
B21 | 0.117 KA relative to UGCAUGU
B22 | 0.112 KA relative to UGCAUGU
B23 | 0.737 KA relative to UGCAUGU
B24 | 0.65 KA relative to UGCAUGU
